Screens as filed in PubChem BioAssay.
The full list was thinned out, with hits kept by preference.
BL2 CD40 inh: CD40 pathway inhibition in BL2 cells. 83,000 compounds, 0.94% hits. inhibition, % at 10 µM. BL2 NF-kB luciferase reporter, CD40L-induced, 4 h;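 active means mean inhibition of at least 50% with a set share of replicates also reaching that level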
Of the large screens only hits and unclear results are named; the others gave an inactive call; [ ] = remark or other dose.

O=C(Cn1ncc(Cl)c(Cl)c1=O)NC1CCCCC1	BL2 CD40 inh 97
COc1ccccc1CNC(=O)C[C@@H]1C=C[C@@H](NC(=O)CC2CC2)[C@@H](CO)O1	none
Cc1cc(Br)c(OCc2ccc(C(=O)N/N=C/c3ccc[nH]3)cc2)c(Br)c1	BL2 CD40 inh 75
O=C(NCCCn1ccnc1)c1ccc2nccnc2c1	none
CCc1cnc(N2[C@H](C#N)[C@@H](c3ccc(C#Cc4ccccc4F)cc3)[C@H]2CO)s1	none
OCCN1CCN(CCCN2c3ccccc3Sc3ccc(C(F)(F)F)cc32)CC1	BL2 CD40 inh 51
O=C(O)c1cccnc1SCCc1ccccc1	none
N#Cc1ccc(-c2ccc(C3[C@@H]4CN(C(=O)C5CCC5)C[C@H]3N4)cc2)cc1 (stereo partly drawn)	none
CC[C@H]1C/C=C\CCNC(=O)CCC(=O)N1	none
CCN1/C(=C/c2sc(-c3ccccc3C)c[n+]2C)Sc2ccccc21	BL2 CD40 inh 68
COc1ccc(Cl)c2sc(N(CCN(C)C)C(=O)CCS(=O)(=O)c3ccc(C)cc3)nc12	none
COc1ccc(S(=O)(=O)Nc2ccc3c(c2)C(=O)N([C@H](C)CO)C[C@@H](C)[C@H](CN(C)Cc2ccc(C(F)(F)F)cc2)OCCCC[C@H](C)O3)cc1	none
CCC(=O)N1[C@@H]2c3cccc(=O)n3C[C@H]1[C@H](CO)[C@H]2C(=O)NCc1ccccc1	none
O=C(Nc1ccccc1)c1cn2ccccc2n1	BL2 CD40 inh 69
COc1ccc(CNC(=O)c2noc3c2CCCCC3)cc1	none
COC(=O)CCCSc1nccn1-c1ccccc1	none
Cn1cc(/C=N/Nc2ccccc2)c2ccccc21	none
CCn1c(-c2ccccc2)c(C(=O)CCl)c2ccccc21	none
CC(=O)c1ccc(-c2nc3ccccc3n2C)o1	none
C[C@H]1CN([C@@H](C)CO)C(=O)c2ccccc2-c2ccccc2CO[C@@H]1CN(C)C(=O)Nc1cccc(F)c1	none
CN1C(=O)c2cc(NC(=O)C3CCCCC3)ccc2OC[C@H]2O[C@H](CC(=O)NCC3CCCCC3)CC[C@@H]21	none
N#Cc1ccc(-c2ccc(C3[C@@H]4CN(C(=O)C5CCCC5)C[C@H]3N4)cc2)cc1 (stereo partly drawn)	none
C[C@@H]1CN([C@H](C)CO)C(=O)c2cc(-c3cccnc3)cnc2O[C@@H]1CN(C)C(=O)Nc1ccccc1	none
COc1cc2c(cc1OC)C1Cc3ccc(OC)c(OC)c3CN1CC2 (stereo not drawn)	none
COCCNC(=O)c1ccc(Cl)c(Cl)c1	none
O=C(Cc1cccnc1)N1CC2(C1)[C@@H](c1ccccc1)[C@H](CO)N2C(=O)C1CCOCC1	none
C[C@H](CO)N1C[C@H](C)[C@H](CN(C)S(=O)(=O)c2cccs2)Oc2c(NS(=O)(=O)c3ccc(F)cc3)cccc2C1=O	none
C[C@H]1CN(C)C(=O)c2cc(N(C)C)ccc2O[C@H]1CN(C)C	none
O=C(C1CCOCC1)N1CC(=O)N2[C@H](CO)[C@H](c3ccc(C#CC4CCCC4)cc3)[C@@H]2C1	none
Cc1oc(-c2nc3ccccc3n2C)cc1C(=O)c1ccccc1	BL2 CD40 inh 62.2
COc1ccc2[nH]c(=O)c(CN(C(=O)c3cccnc3)c3ccccc3)cc2c1	none
O=C(Nc1ccc2c(c1)[C@@H]1C[C@@H](CC(=O)N3CCc4ccccc4C3)O[C@@H](CO)[C@@H]1O2)C1CCOCC1	none
C[C@@H]1CCCCO[C@@H](CN(C)Cc2ccc(C(F)(F)F)cc2)[C@@H](C)CN([C@H](C)CO)C(=O)c2cc(NC(=O)Nc3cccc4ccccc34)ccc2O1	none
CO[C@@H]1CC[C@@H]2CCOc3ccc(C#N)cc3C(=O)N(C)C[C@@H](c3ccccc3)CC(=O)N(C)C[C@H]1O2	none
C[C@H]1CCCCO[C@@H](CN(C)C(=O)C2CCCCC2)[C@@H](C)CN([C@@H](C)CO)C(=O)c2cc(NS(=O)(=O)c3ccccc3)ccc2O1	none
CCC(=O)c1ccc2c(c1)OCCO2	none
Cn1cnc([N+](=O)[O-])c1S(=O)(=O)Oc1cccc2ccccc12	BL2 CD40 inh 101
N#CC1(NC(=O)COC(=O)c2cc([N+](=O)[O-])ccc2N2CCOCC2)CCCCC1	none
COc1ccc(NC(=O)COC(=O)Cc2c[nH]c3ccccc23)cc1Cl	none
Cc1noc(C)c1NC(=O)N1C[C@H](O)COC[C@@H]2O[C@H](CC(=O)N[C@@H]3CCN(Cc4ccccc4)C3)CC[C@H]21	none
